The source of these data is the supplement of paper PMC8728848.

The sample as a whole holds a higher share of the strongest signals than the screen did.

The first assay concerns Neu5Ac(a2-3)Gal(b1-4)Glc. The experiment in a line: glycan array binding signal (z-score within array); higher = stronger binding. Conditions: glycan notation: IUPAC condensed, linker removed. The method in brief:
(§1)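 The binding signal is a Z-score computed within each array and averaged over linkers. Arrays of the same protein sequence at different concentrations or buffers were also averaged together. Data originate from 3228 arrays in the Consortium for Functional Glycomics database, kept only where the protein sequence was available.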
Regarding MIC3-MAR1b (Eimeria tenella), B6VCV4, the “glycan array binding signal (z-score)” value was -0.453.

Turning to “SiiE (Salmonella typhimurium), A0A0H3NVH0”, the “glycan array binding signal (z-score)” value came out at 2.39.

With Actinohivin (Actinomycete K97), the “glycan array binding signal (z-score)” value was found to be 0.053.

Another assay relates to Neu5Ac(a2-3)Gal(b1-4)[Fuc(a1-3)]GlcNAc(b1-6)[Neu5Ac(a2-3)Gal(b1-3)]GalNAc. Described as above. The conditions noted are these: glycan notation: IUPAC condensed, linker removed. The method in brief:
as §1
As to “AgI/II Vhelical-GFP (Streptococcus mutans)”, the “glycan array binding signal (z-score)” value is -0.178.

With Actinohivin (Actinomycete K97), the “glycan array binding signal (z-score)” value is -0.02.

As for Epa22, the “glycan array binding signal (z-score)” value is 0.118.
